# Assay results published in ChEMBL document CHEMBL5308504, “Tm Shift (DSF) assay results for EUbOPEN Chemogenomics Library” (2023).
# Legend:
# Details in all cases: Compound concentration 20.0 uM, Protein concentration 2.0 uM, Result type QC Liability
# [1] = target: Tyrosine-protein kinase ABL1 (Homo sapiens) (UniProt P00519)
# [2] = target: Cyclin-dependent kinase 2 (Homo sapiens) (UniProt P24941)
# [3] = target: Casein kinase I isoform delta (Homo sapiens) (UniProt P48730)
# [4] = target: Glycogen synthase kinase-3 beta (Homo sapiens) (UniProt P49841)
# Chain of Glycogen synthase kinase-3 beta (Homo sapiens) (P49841 whole entry, looked up): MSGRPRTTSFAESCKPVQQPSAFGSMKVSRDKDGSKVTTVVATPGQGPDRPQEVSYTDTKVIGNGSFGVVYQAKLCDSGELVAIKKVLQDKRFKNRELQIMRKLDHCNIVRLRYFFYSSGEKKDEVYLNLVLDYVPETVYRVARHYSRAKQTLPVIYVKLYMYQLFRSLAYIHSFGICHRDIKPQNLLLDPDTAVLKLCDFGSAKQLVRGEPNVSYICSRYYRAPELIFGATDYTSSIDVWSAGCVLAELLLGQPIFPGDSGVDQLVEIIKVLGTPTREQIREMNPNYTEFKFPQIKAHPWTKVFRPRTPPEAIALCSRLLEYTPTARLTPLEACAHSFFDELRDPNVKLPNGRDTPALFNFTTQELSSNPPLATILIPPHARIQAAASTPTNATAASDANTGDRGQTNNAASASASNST
# [5] = target: Mitogen-activated protein kinase 1 (Homo sapiens) (UniProt P28482)
# Chain of Mitogen-activated protein kinase 1 (Homo sapiens) (P28482 whole entry): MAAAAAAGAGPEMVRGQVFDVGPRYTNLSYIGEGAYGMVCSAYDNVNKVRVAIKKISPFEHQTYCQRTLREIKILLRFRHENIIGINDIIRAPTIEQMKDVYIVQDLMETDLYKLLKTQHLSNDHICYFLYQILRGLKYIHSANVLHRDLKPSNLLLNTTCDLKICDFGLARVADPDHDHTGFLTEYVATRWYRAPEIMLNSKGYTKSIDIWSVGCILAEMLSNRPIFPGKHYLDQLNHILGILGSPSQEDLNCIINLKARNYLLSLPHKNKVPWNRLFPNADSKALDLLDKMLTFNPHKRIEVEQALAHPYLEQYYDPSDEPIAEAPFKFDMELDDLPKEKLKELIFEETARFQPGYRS
# [6] = target: T1, Aurora kinase A (Homo sapiens) (UniProt O14965)
# T1 sequence (whole entry): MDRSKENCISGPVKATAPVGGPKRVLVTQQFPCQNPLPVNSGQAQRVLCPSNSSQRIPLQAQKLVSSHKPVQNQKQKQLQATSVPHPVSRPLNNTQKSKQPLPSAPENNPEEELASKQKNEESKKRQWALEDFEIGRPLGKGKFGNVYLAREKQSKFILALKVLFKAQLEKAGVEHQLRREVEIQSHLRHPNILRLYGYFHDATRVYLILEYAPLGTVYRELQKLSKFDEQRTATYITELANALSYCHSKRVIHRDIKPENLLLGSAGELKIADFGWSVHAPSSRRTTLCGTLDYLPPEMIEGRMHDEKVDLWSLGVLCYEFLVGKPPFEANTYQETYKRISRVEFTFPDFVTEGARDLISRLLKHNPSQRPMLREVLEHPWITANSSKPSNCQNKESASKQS
# Chain of Tyrosine-protein kinase ABL1 (Homo sapiens) (P00519 whole entry): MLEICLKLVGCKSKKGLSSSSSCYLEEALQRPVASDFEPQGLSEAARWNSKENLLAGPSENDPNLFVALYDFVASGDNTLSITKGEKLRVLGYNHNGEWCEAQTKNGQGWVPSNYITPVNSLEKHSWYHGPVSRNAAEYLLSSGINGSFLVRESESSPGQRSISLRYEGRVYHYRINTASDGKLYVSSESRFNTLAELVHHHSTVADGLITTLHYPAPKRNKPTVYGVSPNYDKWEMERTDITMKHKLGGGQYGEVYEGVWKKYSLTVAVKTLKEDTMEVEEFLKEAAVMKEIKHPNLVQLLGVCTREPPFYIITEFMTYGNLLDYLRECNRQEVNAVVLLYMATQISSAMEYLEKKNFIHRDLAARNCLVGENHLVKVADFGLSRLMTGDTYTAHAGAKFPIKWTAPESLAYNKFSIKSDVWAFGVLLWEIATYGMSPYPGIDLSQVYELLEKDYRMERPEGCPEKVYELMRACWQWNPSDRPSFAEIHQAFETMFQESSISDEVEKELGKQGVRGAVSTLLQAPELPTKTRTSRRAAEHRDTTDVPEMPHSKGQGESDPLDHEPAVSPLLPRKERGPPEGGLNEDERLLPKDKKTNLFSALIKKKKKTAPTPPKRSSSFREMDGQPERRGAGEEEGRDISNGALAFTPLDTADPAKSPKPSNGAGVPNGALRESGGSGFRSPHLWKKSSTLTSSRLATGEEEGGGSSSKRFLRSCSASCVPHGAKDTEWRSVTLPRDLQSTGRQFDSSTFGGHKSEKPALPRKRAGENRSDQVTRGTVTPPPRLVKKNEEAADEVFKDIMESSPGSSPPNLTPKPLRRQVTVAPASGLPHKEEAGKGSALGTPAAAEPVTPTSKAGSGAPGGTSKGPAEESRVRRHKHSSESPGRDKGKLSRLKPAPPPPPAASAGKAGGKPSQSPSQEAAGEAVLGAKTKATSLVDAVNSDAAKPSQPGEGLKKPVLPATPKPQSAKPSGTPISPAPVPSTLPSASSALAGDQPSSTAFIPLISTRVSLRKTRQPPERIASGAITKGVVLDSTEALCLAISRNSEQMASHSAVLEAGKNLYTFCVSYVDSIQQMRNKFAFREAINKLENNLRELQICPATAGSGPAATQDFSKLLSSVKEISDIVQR
# Chain of Casein kinase I isoform delta (Homo sapiens) (P48730 whole entry, looked up, canonical isoform): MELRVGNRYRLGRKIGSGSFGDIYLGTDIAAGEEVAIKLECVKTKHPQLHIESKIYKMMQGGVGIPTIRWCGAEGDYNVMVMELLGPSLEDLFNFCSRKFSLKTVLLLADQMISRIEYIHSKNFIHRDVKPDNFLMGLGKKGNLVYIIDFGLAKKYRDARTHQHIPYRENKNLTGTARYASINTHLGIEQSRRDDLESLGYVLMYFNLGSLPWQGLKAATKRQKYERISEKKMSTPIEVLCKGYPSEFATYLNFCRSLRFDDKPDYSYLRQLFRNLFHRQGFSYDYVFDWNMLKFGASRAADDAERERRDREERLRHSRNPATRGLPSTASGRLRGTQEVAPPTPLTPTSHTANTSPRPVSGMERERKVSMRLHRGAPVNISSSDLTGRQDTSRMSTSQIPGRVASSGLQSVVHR
SMILES,ΔTm [1] [°C],ΔTm [2] [°C],ΔTm [3] [°C],ΔTm [4] [°C],ΔTm [5] [°C],ΔTm [6] [°C]
Cc1cc([N+](=O)[O-])c(NS(=O)(=O)c2cccc(C(=O)O)c2)cc1-c1cccnc1,0.08,0.85,0.28,0.02,0.58,0.29
CCOC(=O)Nc1ccc2c(c1)N(C(=O)CN(CC)CC)c1ccccc1CC2,0.17,0.57,0.58,-0.12,0.19,-1.06
CC[C@H](CO)Nc1nc(Nc2cccc(-c3ccccn3)c2)c2ncn(C(C)C)c2n1,7.62,4.37,4.48,1.93,2.21,4.01
Cc1cn([C@@H](C)CC#N)c(=O)c2cc(Cn3nc(C(F)F)cc3Cl)nn12,0.12,-0.57,-0.18,-0.66,0.18,-0.51
CN[C@@H](C)C(=O)N[C@H](C(=O)N1CCC[C@H]1C(=O)Nc1sc(-c2ncco2)nc1-c1ccccc1)C1CCCCC1,0.05,-0.21,-0.13,-0.9,0.08,-0.03
CSc1nc2c(c(=O)n(C)c(=O)n2C)n1C,0.1,0.27,0.33,-0.85,0.33,-0.13
C=CC1C[C@]1(NC(=O)[C@@H]1C[C@@H](Oc2cc(-c3csc(NC(=O)C(C)C)n3)nc3c(Br)c(OC)ccc23)CN1C(=O)[C@@H](NC(=O)OC1CCCC1)C(C)(C)C)C(=O)O (stereo partly drawn),0.33,0.56,0,-2.17,-1.13,0.81
C[C@@H]1C[C@H](C)CN(c2ncc(Cl)c(Nc3ccc4c(c3)cc(OC(C)(C)C(=O)O)c(=O)n4C)n2)C1,-0.58,0.18,-0.08,-1.47,0.14,0.18
CCS(=O)(=O)Nc1cccc(Oc2cc(F)cc(Nc3ccc(I)cc3F)c2NS(=O)(=O)C2CC2)c1,1.05,0.19,0.44,2.25,-1.88,0.23
CCS(=O)(=O)Nc1cccc(Oc2cncc(Nc3ccc(I)cc3F)c2C(N)=O)c1,0.95,0.72,-0.53,-0.71,-2.21,1.45
N#CN1CC[C@@H](C(=O)Nc2nc3c(s2)CN(C(=O)CN=[N+]=[N-])CC3)C1,0.86,0.33,0.49,-0.33,0.62,-0.54
CN1CCC(F)(Cn2cnc(-c3ccc(F)cn3)c2-c2ccnc3[nH]ccc23)CC1,0.05,0.48,8.14,-0.54,0.37,-0.98
O=C(O)c1cc2cc(Cc3cccnc3)ccc2o1,0.65,0.63,0.07,0.46,-0.29,-0.17
CC(C)(O)[C@H](F)CN1Cc2cc(NC(=O)c3cnn4cccnc34)c(N3CCOCC3)cc2C1=O,2.02,-0.03,0.59,0.95,0.46,3.04
Cc1ncsc1-c1ccc(CNC(=O)[C@@H]2C[C@H](O)CN2C(=O)[C@@H](NC(=O)C2(F)CC2)C(C)(C)C)c(OCCOc2ccc(CN3CCN(c4cc(-c5ccccc5O)nnc4N)CC3)cc2)c1 (relative stereo),0.51,2.76,6.03,0.29,0.5,3.42
O=c1[nH]c(CS[C@H]2CC[C@H](O)CC2)nc2cc(OCC3CC3)cc(F)c12,0.13,0.95,0.35,0.78,0.46,-0.03
CC(C(=O)Nc1cc(C#N)ccc1CCCC(=O)O)c1ccc(F)c2ccccc12 (stereo not drawn),0.96,0.61,0.09,0.53,-0.07,-0.36
O=C(Nc1snnc1C(=O)Nc1ccc(N2CCCC2)cc1)c1cncc(C(F)(F)F)c1,0.66,0.59,1.04,-1.38,0.03,-0.75
